From PubChem BioAssay AID1159580 (chemical genetic matrix, 2015)
The whole screen tested about 5,500 compounds, of which about 2,000 (36%) were called active. About 18% were inconclusive and are not listed. The list shows a part of the results. A number with no mark means an inactive call. No stated cut-off is given here; in the data, active means normalized growth mostly below about 0.91 (no sharp cut-off); inconclusive means no clear call, values can overlap the other calls; inactive means mostly above about 0.92.

Experiment: chemical genetic growth profiling, strain panel (AID 1159580);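 further: tested at 20 µM; growth read once vehicle control cultures reached saturation at 30 °C; 1 = growth at the plate median or of vehicle wells; lower values mean less growth of the strain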
Conditions: growth OD
[1] = S. cerevisiae deletion strains, locus YBL105C, strain PKC1, hits give low values
[2] = S. cerevisiae deletion strains, locus YBR135W, strain CKS1, hits give low values
[3] = S. cerevisiae deletion strains, locus YBR160W, strain CDC28, hits give low values
[4] = S. cerevisiae deletion strains, locus YDL017W, strain CDC7, hits give low values
[5] = S. cerevisiae deletion strains, locus YDL028C, strain MPS1, hits give low values
[6] = S. cerevisiae deletion strains, locus YDL108W, strain KIN28, hits give low values
[7] = S. cerevisiae deletion strains, locus YDL132W, strain cdc53, hits give low values
[8] = S. cerevisiae deletion strains, locus YDL214C, strain PRR2, hits give low values
[9] = S. cerevisiae deletion strains, locus YDR052C, strain DBF4, hits give low values
[10] = S. cerevisiae deletion strains, locus YDR054C, strain cdc34, hits give low values
[11] = S. cerevisiae deletion strains, locus YDR477W, strain SNF1, hits give low values
[12] = S. cerevisiae deletion strains, locus YER123W, strain YCK3, hits give low values
[13] = S. cerevisiae deletion strains, locus YER133W, strain GLC7, hits give low values
[14] = S. cerevisiae deletion strains, locus YFL029C, strain CAK1, hits give low values
[15] = S. cerevisiae deletion strains, locus YFR003C, strain YPI1, hits give low values
[16] = S. cerevisiae deletion strains, locus YFR028C, strain CDC14, hits give low values
[17] = S. cerevisiae deletion strains, locus YGR040W, strain KSS1, hits give low values
[18] = S. cerevisiae deletion strains, locus YGR052W, strain FMP48, hits give low values
[19] = S. cerevisiae deletion strains, locus YGR092W, strain DBF2, hits give low values
[20] = S. cerevisiae deletion strains, locus YHR030C, strain SLT2, hits give low values
[21] = S. cerevisiae deletion strains, locus YHR079C, strain IRE1, hits give low values
[22] = S. cerevisiae deletion strains, locus YHR082C, strain KSP1, hits give low values
[23] = S. cerevisiae deletion strains, locus YHR205W, strain SCH9, hits give low values
[24] = S. cerevisiae deletion strains, locus YIL147C, strain SLN1, hits give low values
[25] = S. cerevisiae deletion strains, locus YJL095W, strain BCK1, hits give low values
[26] = S. cerevisiae deletion strains, locus YJL128C, strain PBS2, hits give low values
[27] = S. cerevisiae deletion strains, locus YJL157C, strain FAR1, hits give low values
[28] = S. cerevisiae deletion strains, locus YJR066W, strain TOR1 (second series), hits give low values
[29] = S. cerevisiae deletion strains, locus YJR066W, strain TOR1, hits give low values
[30] = S. cerevisiae deletion strains, locus YKL048C, strain ELM1, hits give low values
[31] = S. cerevisiae deletion strains, locus YKL067W, strain YNK1, hits give low values
[32] = S. cerevisiae deletion strains, locus YKL101W, strain HSL1, hits give low values
[33] = S. cerevisiae deletion strains, locus YKL203C, strain TOR2, hits give low values
[34] = S. cerevisiae deletion strains, locus YLR113W, strain HOG1, hits give low values
[35] = S. cerevisiae deletion strains, locus YLR133W, strain CKI1, hits give low values
[36] = S. cerevisiae deletion strains, locus YLR403W, strain SFP1, hits give low values
[37] = S. cerevisiae deletion strains, locus YML070W, strain DAK1, hits give low values
[38] = S. cerevisiae deletion strains, locus YMR001C, strain CDC5, hits give low values
[39] = S. cerevisiae deletion strains, locus YMR205C, strain PFK2 (second series), hits give low values
[40] = S. cerevisiae deletion strains, locus YMR277W, strain FCP1, hits give low values
[41] = S. cerevisiae deletion strains, locus YNL006W, strain LST8, hits give low values
[42] = S. cerevisiae deletion strains, locus YNL020C, strain ARK1, hits give low values
[43] = S. cerevisiae deletion strains, locus YNL183C, strain NPR1, hits give low values
[44] = S. cerevisiae deletion strains, locus YNL207W, strain RIO2, hits give low values
[45] = S. cerevisiae deletion strains, locus YNL222W, strain SSU72, hits give low values
[46] = S. cerevisiae deletion strains, locus YNL307C, strain MCK1 (second series), hits give low values
[47] = S. cerevisiae deletion strains, locus YOL078W, strain AVO1, hits give low values
[48] = S. cerevisiae deletion strains, locus YOL136C, strain PFK27, hits give low values
[49] = S. cerevisiae deletion strains, locus YOR061W, strain CKA2, hits give low values
[50] = S. cerevisiae deletion strains, locus YOR119C, strain RIO1, hits give low values
[51] = S. cerevisiae deletion strains, locus YOR231W, strain MKK1, hits give low values
[52] = S. cerevisiae deletion strains, locus YOR329C, strain SCD5, hits give low values
[53] = S. cerevisiae deletion strains, locus YPL031C, strain PHO85, hits give low values
[54] = S. cerevisiae deletion strains, locus YPL153C, strain RAD53, hits give low values
[55] = S. cerevisiae deletion strains, locus YPL204W, strain HRR25, hits give low values
[56] = S. cerevisiae deletion strains, locus YPL209C, strain IPL1, hits give low values
[57] = S. cerevisiae deletion strains, locus YPL256C, strain CLN2, hits give low values
[58] = S. cerevisiae deletion strains, locus YPR025C, strain CCL1, hits give low values
[59] = S. cerevisiae deletion strains, locus YPR106W, strain ISR1, hits give low values
[60] = S. cerevisiae deletion strains, locus YPR111W, strain DBF20, hits give low values
[61] = S. cerevisiae deletion strains, strain NNK1, hits give low values
[62] = S. cerevisiae deletion strains, strain TSCII, hits give low values
[63] = S. cerevisiae deletion strains, locus YDL101C, strain DUN1, hits give low values

O=C(Oc1ccc(C(F)(F)F)cc1[N+](=O)[O-])c1cccc(Cl)c1
normalized growth [1]: 0.953
normalized growth [2]: 0.936
normalized growth [3]: 0.944
normalized growth [4]: 0.947
normalized growth [5]: 0.941
normalized growth [6]: 0.936
normalized growth [7]: 0.911
normalized growth [8]: 0.746
normalized growth [9]: 0.944
normalized growth [10]: 0.613 (active)
normalized growth [11]: 0.626 (active)
normalized growth [12]: 0.423 (active)
normalized growth [13]: 0.584 (active)
normalized growth [14]: 0.923
normalized growth [15]: 0.944
normalized growth [16]: 0.938
normalized growth [17]: 0.617 (active)
normalized growth [18]: 0.124 (active)
normalized growth [19]: 0.133 (active)
normalized growth [20]: 0.132 (active)
normalized growth [21]: 0.22 (active)
normalized growth [22]: 0.162 (active)
normalized growth [23]: 0.00246 (active)
normalized growth [24]: 0.947
normalized growth [25]: 0.141 (active)
normalized growth [26]: 0.132 (active)
normalized growth [27]: 0.638 (active)
normalized growth [28]: 0.248 (active)
normalized growth [29]: 0.134 (active)
normalized growth [30]: 0.623 (active)
normalized growth [31]: 0.645 (active)
normalized growth [32]: 0.662 (active)
normalized growth [33]: 0.712
normalized growth [34]: 0.21 (active)
normalized growth [35]: 0.556 (active)
normalized growth [36]: 0.0472 (active)
normalized growth [37]: 0.521 (active)
normalized growth [38]: 0.943
normalized growth [39]: 0.584 (active)
normalized growth [40]: 0.948
normalized growth [41]: 0.945
normalized growth [42]: 0.513 (active)
normalized growth [43]: 0.132 (active)
normalized growth [44]: 0.571 (active)
normalized growth [45]: 0.93
normalized growth [46]: 0.295 (active)
normalized growth [47]: 0.939
normalized growth [48]: 0.426 (active)
normalized growth [49]: 0.369 (active)
normalized growth [50]: 0.448 (active)
normalized growth [51]: 0.348 (active)
normalized growth [52]: 0.946
normalized growth [53]: 0.507 (active)
normalized growth [54]: 0.581 (active)
normalized growth [55]: 0.449 (active)
normalized growth [56]: 0.941
normalized growth [57]: 0.266 (active)
normalized growth [58]: 0.937
normalized growth [59]: 0.584 (active)
normalized growth [60]: 0.363 (active)
normalized growth [61]: 0.554 (active)
normalized growth [62]: 0.94

O=C(Oc1ccc(C(F)(F)F)cc1[N+](=O)[O-])c1c(F)cccc1F
normalized growth (S. cerevisiae deletion strains, locus YAL013W, strain DEP1, hits give low values): 0.185 (active)
normalized growth (S. cerevisiae deletion strains, locus YBR229C, strain ROT2, hits give low values): 0.178 (active)
normalized growth [63]: 0.316 (active)
normalized growth (S. cerevisiae deletion strains, locus YDR150W, strain NUM1, hits give low values): 0.25 (active)
normalized growth (S. cerevisiae deletion strains, locus YEL061C, strain CIN8, hits give low values): 0.235 (active)
normalized growth (S. cerevisiae deletion strains, locus YGR078C, strain PAC10, hits give low values): 0.172 (active)
normalized growth (S. cerevisiae deletion strains, locus YGR229C, strain SMI1, hits give low values): 0.927 (active)
normalized growth [20]: 0.16 (active)
normalized growth (S. cerevisiae deletion strains, locus YHR087W, strain rtc3, hits give low values): 0.133 (active)
normalized growth (S. cerevisiae deletion strains, locus YJL187C, strain SWE1, hits give low values): 0.141 (active)
normalized growth (S. cerevisiae deletion strains, locus YJR043C, strain POL32, hits give low values): 0.424 (active)
normalized growth (S. cerevisiae deletion strains, locus YJR075W, strain HOC1, hits give low values): 0.101 (active)
normalized growth (S. cerevisiae deletion strains, locus YKL190W, strain CNB1, hits give low values): 0.218 (active)
normalized growth (S. cerevisiae deletion strains, locus YLR039C, strain RIC1, hits give low values): 0.286 (active)
normalized growth (S. cerevisiae deletion strains, locus YLR058C, strain SHM2 (second series), hits give low values): 0.15 (active)
normalized growth (S. cerevisiae deletion strains, locus YLR085C, strain ARP6, hits give low values): 0.122 (active)
normalized growth (S. cerevisiae deletion strains, locus YLR262C, strain YPT6, hits give low values): 0.316 (active)
normalized growth (S. cerevisiae deletion strains, locus YML094W, strain GIM5, hits give low values): 0.4 (active)
normalized growth (S. cerevisiae deletion strains, locus YMR219W, strain ESC1, hits give low values): 0.14 (active)
normalized growth (S. cerevisiae deletion strains, locus YMR263W, strain SAP30, hits give low values): 0.169 (active)
normalized growth (S. cerevisiae deletion strains, locus YMR307W, strain GAS1, hits give low values): 0.213 (active)
normalized growth (S. cerevisiae deletion strains, locus YNL153C, strain GIM3, hits give low values): 0.227 (active)
normalized growth (S. cerevisiae deletion strains, locus YNL298W, strain CLA4 (second series), hits give low values): 0.23 (active)
normalized growth (S. cerevisiae deletion strains, locus YNL322C, strain KRE1, hits give low values): 0.577 (active)
normalized growth (S. cerevisiae deletion strains, locus YNR030W, strain Alg12, hits give low values): 0.559 (active)
normalized growth (S. cerevisiae deletion strains, locus YPL055C, strain LGE1, hits give low values): 0.171 (active)
normalized growth (S. cerevisiae deletion strains, locus YPL241C, strain CIN2, hits give low values): 0.685 (active)
normalized growth (S. cerevisiae deletion strains, locus YPR135W, strain CTF4, hits give low values): 0.269 (active)
normalized growth (S. cerevisiae strains, strain wild type, hits give low values): 0.515 (active)

Cc1ccccc1C(=O)Oc1ccc(C(F)(F)F)cc1[N+](=O)[O-]
normalized growth (S. cerevisiae deletion strains, locus YAR019C, strain CDC15, hits give low values): 0.961
normalized growth [1]: 0.969
normalized growth [2]: 0.964
normalized growth (S. cerevisiae deletion strains, locus YBR136W, strain MEC1, hits give low values): 0.962
normalized growth [3]: 0.966
normalized growth [4]: 0.975
normalized growth [5]: 0.947
normalized growth [63]: 0.979
normalized growth [6]: 0.964
normalized growth [7]: 0.964
normalized growth [8]: 0.864
normalized growth [9]: 0.969
normalized growth [10]: 0.965
normalized growth (S. cerevisiae deletion strains, locus YDR226W, strain ADK1, hits give low values): 0.982
normalized growth [11]: 0.937
normalized growth [12]: 0.883
normalized growth [13]: 0.941
normalized growth (S. cerevisiae deletion strains, locus YFL009W, strain cdc4, hits give low values): 0.96
normalized growth [14]: 0.965
normalized growth [15]: 0.972
normalized growth (S. cerevisiae deletion strains, locus YFR019W, strain FAB1, hits give low values): 0.979
normalized growth [16]: 0.963
normalized growth [17]: 0.934
normalized growth [18]: 0.894
normalized growth [19]: 0.807
normalized growth [20]: 0.769 (active)
normalized growth [21]: 0.836
normalized growth [22]: 0.951
normalized growth [23]: 0.79
normalized growth [24]: 0.97
normalized growth [25]: 0.831
normalized growth [26]: 0.868
normalized growth [27]: 0.899
normalized growth (S. cerevisiae deletion strains, locus YJR016C, strain ILV3, hits give low values): 0.968
normalized growth [28]: 0.891
normalized growth [29]: 0.948
normalized growth [30]: 0.925
normalized growth [31]: 0.879
normalized growth [32]: 0.874
normalized growth (S. cerevisiae deletion strains, locus YKL193C, strain SDS22, hits give low values): 0.971
normalized growth [33]: 0.956
normalized growth [34]: 0.614 (active)
normalized growth [35]: 0.909
normalized growth [36]: 0.908
normalized growth [37]: 0.891
normalized growth [38]: 0.969
normalized growth [39]: 0.898
normalized growth [40]: 0.962
normalized growth [41]: 0.977
normalized growth [42]: 0.893
normalized growth (S. cerevisiae deletion strains, locus YNL161W, strain CBK1, hits give low values): 0.971
normalized growth [43]: 0.861
normalized growth [44]: 0.956
normalized growth [45]: 0.955
normalized growth [46]: 0.823
normalized growth [47]: 0.969
normalized growth [48]: 0.869
normalized growth [49]: 0.879
normalized growth [50]: 1
normalized growth [51]: 0.827
normalized growth [52]: 0.964
normalized growth [53]: 0.917
normalized growth [54]: 0.917
normalized growth [55]: 0.882
normalized growth [56]: 0.967
normalized growth [57]: 0.784 (active)
normalized growth [58]: 0.959
normalized growth [59]: 0.955
normalized growth [60]: 0.912
normalized growth [61]: 0.941
normalized growth [62]: 0.96
